Assay outcomes deposited in PubChem by National Center for Advancing Translational Sciences (NCATS).
TDP1 cell CPT = qHTS for Inhibitors of human tyrosyl-DNA phosphodiesterase 1 (TDP1): qHTS in cells in presence of CPT; chicken DT40 Tdp1-/-;hTDP1 cells + 20 nM CPT, ATP luminescence, 48 h; Potency, µM (series often up to 46.2 µM), for the others: at the top dose activity change, negative = growth inhibition, actives largely listed as inhibitors; 420,000 compounds, 12% hits; AID 686979, 2013; also: potency is read from the fitted curve at half-maximal effect; nearly all actives have a fitted effect of over 55% in size
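Chicken DT40 Tdp1-/- cells complemented with human TDP1, 400 cells/well, exposed to compounds plus 20 nM camptothecin for at least 48 h at 37 C; viability read as ATP content by CellTiter-Glo luminescence.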
HT1080NT lethal = qHTS for induction of synthetic lethality in tumor cells producing 2HG: qHTS for the HT-1080-NT fibrosarcoma cell line; HT-1080-NT fibrosarcoma viability, CellTiter-Glo ATP luminescence, 48 h; Potency, µM (series often up to 46.1 µM), for the others: top-dose activity, negative = less viability, hits mostly cytotoxic; 360,000 compounds, 1.6% hits; AID 686970, 2013;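 also: NT is the 2HG producing partner of a matched IDH1 knockdown line; potency is read from the fitted curve at half-maximal effect; 0% = DMSO-treated cells and -100% = media-only wells without cells; nearly all actives have a fitted effect of over 55% in size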
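Fibrosarcoma NT cells, 750 per well in 5% FBS RPMI, were exposed to compound for 48 hours. Viability: CellTiter-Glo luminescence.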
HT1080 IDH1KD tx = qHTS for induction of synthetic lethality in tumor cells producing 2HG: qHTS for the HT-1080-IDH1KD cell line; HT-1080 IDH1 knockdown viability, ATP luminescence, 48 h; Potency, µM (titrated, usually from 46.1 µM), inactives show at the highest dose activity, negative = toxicity, usual class: cytotoxic; 360,000 compounds, 2% hits; AID 686971, 2013;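 also: potency is read from the fitted curve at half-maximal effect; 0% = DMSO wells and -100% = cell-free medium wells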
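IDH1KD HT-1080 cells, 750/well, RPMI + 5% FBS; compound pinned after 2 h settling; 48 h, 37 °C; CellTiter-Glo luminescence; % activity normalised to DMSO and no-cell wells; curves fitted, classed by r2 and efficacy.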
IL1B secr inh = qHTS for Inhibitors of Inflammasome Signaling: IL-1-beta AlphaLISA Primary Screen | THP-1 LPS/ATP IL-1B secretion, AlphaLISA, 16 h; stronger effect = lower value | activity change, % at 57.5 µM | 360,000 compounds, 4.7% hits | AID 743279, 2014; in the data active = activity change below about -50%; inconclusive = mostly about -30% to -49%
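Secreted IL-1B measured by AlphaLISA bead assay after 16 h compound exposure of THP-1 cells; compounds (final up to 57.5 uM) added 1 h before LPS (250 ng/mL) and ATP (1.25 mM) stimulation; lower signal means less secretion.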
12-LOX inh = Primary qHTS assay for inhibitors of human arachidonate 12S-lipoxygenase (ALOX12): Round 2; Polyunsaturated fatty acid lipoxygenase ALOX12 (Homo sapiens), P18054; purified 12hLO, xylenol orange hydroperoxide absorbance; Potency, µM (highest dose often 108 µM), without a hit: top-dose activity change, negative = inhibition, actives largely listed as inhibitors; 580,000 compounds, 1.1% hits; AID 1671190, 2021; also: potency is read from the fitted curve at half-maximal effect
Target sequence (P18054 whole entry, looked up): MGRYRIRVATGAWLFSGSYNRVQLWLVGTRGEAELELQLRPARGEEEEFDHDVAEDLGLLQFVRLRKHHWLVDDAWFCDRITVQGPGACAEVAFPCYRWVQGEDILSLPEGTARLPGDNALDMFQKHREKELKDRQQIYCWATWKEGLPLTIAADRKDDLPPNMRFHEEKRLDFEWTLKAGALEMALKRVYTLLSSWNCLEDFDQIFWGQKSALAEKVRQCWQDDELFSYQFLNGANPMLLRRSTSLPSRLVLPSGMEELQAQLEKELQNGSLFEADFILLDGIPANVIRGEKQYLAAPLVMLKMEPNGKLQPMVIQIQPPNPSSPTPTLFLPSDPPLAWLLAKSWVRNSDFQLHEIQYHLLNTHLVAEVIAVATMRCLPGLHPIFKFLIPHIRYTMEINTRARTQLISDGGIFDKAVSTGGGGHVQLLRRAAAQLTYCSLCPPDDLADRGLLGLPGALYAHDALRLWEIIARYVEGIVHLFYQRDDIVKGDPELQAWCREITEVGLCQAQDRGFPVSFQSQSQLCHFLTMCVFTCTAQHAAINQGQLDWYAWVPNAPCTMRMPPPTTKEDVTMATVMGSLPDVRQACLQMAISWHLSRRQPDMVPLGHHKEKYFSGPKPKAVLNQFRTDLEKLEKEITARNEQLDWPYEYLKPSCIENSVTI
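Purified human 12hLO (150 nM final) in 25 mM Hepes, 0.01% Triton X-100, pH 7.0 was preincubated 15 min at room temperature with compound. Then 40 uM arachidonic acid was added, 30 min. Hydroperoxide was read by Fe-XO absorbance ratio 573/405 nm.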
DT40 TDP1 no CPT = qHTS for Inhibitors of human tyrosyl-DNA phosphodiesterase 1 (TDP1): qHTS in cells in absence of CPT. DT40 Tdp1-/- hTDP1 cells, no CPT, ATP luminescence, 48 h. Potency, µM (top dose mostly 46.2 µM), without a hit: top-dose activity change, negative = growth inhibition, hits mostly inhibitors. 420,000 compounds, 15% hits. AID 686978, 2013; also: potency is read from the fitted curve at half-maximal effect; nearly all actives have a fitted effect of over 55% in size
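No-CPT arm: Tdp1-/-;hTDP1 DT40 cells (400/well) plus compounds, incubated ≥48 hr at 37 °C. Readout CellTiter-Glo luminescence.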
Active calls of the source: *. Many of the other results were omitted from the sample, so hits are more common in it than they were. Unless noted, calls follow the shape of the dose curve; as a rule, active = well fitted curve in the direction sought with a large enough effect; inconclusive = small, poorly fitted or top-dose-only effect, or another doubt; inactive = no such curve, though single readings can be large; an effect the other way counts as inactive or inconclusive. Unless noted, % is scaled to controls: 0 for no effect and ±100 for the full control effect.

Screening Cc1ccc(S(=O)(=O)c2cn(C)c3cc(N4CCN(C)CC4)c(F)cc3c2=O)cc1 returned TDP1 cell CPT inconclusive, HT1080NT lethal -1.5%, HT1080 IDH1KD tx 3.2%, IL1B secr inh -96.9*, 12-LOX inh 9.4% and DT40 TDP1 no CPT inconclusive.
Screening O=C(c1cccc(F)c1)N1CCC(c2nc(C3CCOCC3)no2)CC1 returned 12-LOX inh 18.0%.
Screening C=CCN1C=C2C(=O)C(C)(OC(=O)c3ccc(OC)cc3)C(=O)C(c3ccco3)=C2C=C1CCCC (stereo unspecified) returned TDP1 cell CPT 13µM*, HT1080NT lethal -5.3%, HT1080 IDH1KD tx -0.2%, IL1B secr inh 21.6, 12-LOX inh -19.2% and DT40 TDP1 no CPT -3.7%.
For O=C(NCc1ccccc1)c1ccc(CSc2ccccc2)o1 the results were TDP1 cell CPT -11.8%, HT1080NT lethal -1.1%, HT1080 IDH1KD tx -15.8%, IL1B secr inh -90.5*, 12-LOX inh -8.7% and DT40 TDP1 no CPT -17.1%.
`COc1cc2nc(N3CCCN(C)CC3)nc(N)c2cc1OC` gave TDP1 cell CPT inconclusive, HT1080NT lethal -2.8%, HT1080 IDH1KD tx -15.3% and DT40 TDP1 no CPT inconclusive.
Screening CCCC(=O)N1CCN(c2ccc(NC(=O)c3ccc(N4CCCC4)c([N+](=O)[O-])c3)cc2Cl)CC1 returned TDP1 cell CPT 18.4µM*, HT1080NT lethal 28.1%, HT1080 IDH1KD tx 14.3%, IL1B secr inh 50.7, 12-LOX inh -1.6% and DT40 TDP1 no CPT 7.31µM*.
`Cc1cc(C)c2nc(N(Cc3cccnc3)C(=O)CCS(=O)(=O)c3ccccc3)sc2c1` gave TDP1 cell CPT 4.61µM*, 12-LOX inh -24.4% and DT40 TDP1 no CPT 4.61µM*.
Screening COC(=O)c1sc(NC(=O)c2c(C)noc2C)nc1C returned TDP1 cell CPT 5.3%, HT1080NT lethal -0.5%, HT1080 IDH1KD tx 3.0%, IL1B secr inh -20.6 and DT40 TDP1 no CPT 4.3%.
`CCOc1ccc(C(=O)Nc2cccc(NC(=O)c3ccc(C(C)(C)C)cc3)c2)cc1Br` gave TDP1 cell CPT inconclusive, 12-LOX inh -21.3% and DT40 TDP1 no CPT 5.8µM*.
For Cc1ccc2[nH]c(=O)c(CN(C)C(=O)c3cccs3)cc2c1 the results were TDP1 cell CPT inconclusive, HT1080NT lethal -2.8%, HT1080 IDH1KD tx -7.2%, IL1B secr inh 6.9, 12-LOX inh 8.9% and DT40 TDP1 no CPT -23.3%.
For C=CC[C@H](CC(=O)N(CCO)Cc1ccccc1)C(=O)NCCOC(=O)[C@@H](CC=C)CC(=O)OC(C)(C)C the results were TDP1 cell CPT 23.1µM*, HT1080NT lethal 3.5%, HT1080 IDH1KD tx -1.8%, IL1B secr inh -2.4, 12-LOX inh -1.9% and DT40 TDP1 no CPT inconclusive.
For COCCn1c(C)c(C)c(S(=O)(=O)c2ccccc2)c1N the results were TDP1 cell CPT -24.4%, HT1080NT lethal 3.5%, HT1080 IDH1KD tx 10.3%, IL1B secr inh 2.8, 12-LOX inh inconclusive and DT40 TDP1 no CPT 0.8%.
For C=CC[C@H]1CC(C)=C[C@H](CC=C)N1 the results were TDP1 cell CPT 13.2%, HT1080NT lethal 4.7%, HT1080 IDH1KD tx 11.0%, IL1B secr inh 14.0, 12-LOX inh inconclusive and DT40 TDP1 no CPT 0.8%.
Screening O=S(=O)(Cc1ccccc1)NCCCCl returned 12-LOX inh 23.3%.
COc1ccc(CCC(=O)N2CCCN(S(=O)(=O)c3ccccc3)CCC(=O)NCC2)cc1 was read as 12-LOX inh -5.2%.
Cc1ccc(CN2CCN(/N=C\c3cccc([N+](=O)[O-])c3)CC2)cc1 was read as TDP1 cell CPT 3.1%, HT1080NT lethal -17.0%, HT1080 IDH1KD tx -21.4%, IL1B secr inh -61.6*, 12-LOX inh -21.3% and DT40 TDP1 no CPT inconclusive.
Cc1nn(-c2ccccn2)c2c1C(=O)C(Br)CC2 (stereo unspecified) was read as TDP1 cell CPT 5.17µM*, HT1080NT lethal -7.8%, HT1080 IDH1KD tx -3.7%, IL1B secr inh -105.8* and DT40 TDP1 no CPT 3.66µM*.
For O=C(C1CCN(S(=O)(=O)c2cccc3nonc23)CC1)N1CCN(c2ccccc2F)CC1 the results were TDP1 cell CPT inconclusive, 12-LOX inh -23.6% and DT40 TDP1 no CPT inconclusive.
`COC(=O)[C@@]12C[C@@H](CC(=O)NCc3ccccc3)C(=O)N(Cc3ccc4c(c3)OCO4)C1=CCC(C)(C)C2` gave TDP1 cell CPT 16.4µM*, HT1080NT lethal inconclusive, HT1080 IDH1KD tx inconclusive, IL1B secr inh inconclusive, 12-LOX inh -4.0% and DT40 TDP1 no CPT 16.4µM*.
For Cc1ccc(C)c(N2CCN(S(=O)(=O)c3ccc(-c4cnc(C5CC5)o4)cc3)CC2)c1 the results were TDP1 cell CPT 14.6µM*, 12-LOX inh -17.5% and DT40 TDP1 no CPT 9.2µM*.
`Nc1nc2ccccc2cc1C(=O)NCc1cccs1` gave TDP1 cell CPT 9.2µM*, HT1080NT lethal -11.0%, HT1080 IDH1KD tx -25.8%, IL1B secr inh 47.6, 12-LOX inh 5.0% and DT40 TDP1 no CPT 7.31µM*.
`Cc1ccc(CCNC(=O)c2ccc(CNS(=O)(=O)c3ccccc3)cc2)cc1` gave TDP1 cell CPT 6.51µM*, 12-LOX inh -6.1% and DT40 TDP1 no CPT 5.8µM*.
Screening CCc1ccc(CNC(=O)c2cccc(-n3c(C)nc4cccnc43)c2)cc1 returned TDP1 cell CPT 13µM*, 12-LOX inh -23.6% and DT40 TDP1 no CPT 16.4µM*.
Screening CCOc1ccc(NC(=O)CN(C)C(=O)c2cc(-c3ccco3)nc3ccccc23)cc1OCC returned TDP1 cell CPT 18.4µM*, HT1080NT lethal -19.5%, HT1080 IDH1KD tx -4.7%, IL1B secr inh -4.7, 12-LOX inh inconclusive and DT40 TDP1 no CPT 18.4µM*.
`Cc1cc2c(cc1C)-n1nnnc1C(N(C)CCc1ccccc1)C(=O)N2` (stereo unspecified) gave TDP1 cell CPT 23.1µM*, HT1080NT lethal -1.5%, HT1080 IDH1KD tx -6.7%, IL1B secr inh 20.3, 12-LOX inh inconclusive and DT40 TDP1 no CPT 14.6µM*.
